# From PubChem BioAssay AID445 (National Center for Advancing Translational Sciences (NCATS), 2006)
# Hit rate of the full screen: of about 110,000 compounds, about 40 (0.04%) were called active. About 22% were inconclusive and are not listed. Shown is part of a subset that was picked to be rich in actives. A number with no mark means an inactive call. Calls follow the shape of the dose curve; as a rule, active = well fitted curve in the direction sought with a large enough effect in the signal ratio (not every such curve was filed as active); inconclusive = small, poorly fitted or top-dose-only effect, or a change in a side signal; inactive = flat fitted curve, though single readings scatter; the % refers to the signal ratio.
# Assay: IkB Signaling;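 as to IkBa stabilization activation: 0% = basal untreated cells and 100% = reference inhibitor full response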
# Conditions: ABC-DLBCL IkBa-CBG/CBR dual luciferase ratio, 4 h; series mostly up to 57.1 µM; IkBa stabilization activation: at the top concentration
# From the text: NIH Molecular Libraries Screening Centers Network [MLSCN]
# NIH Chemical Genomics Center [NCGC]
# Nuclear factor kappa-B (NF-kappa-B) plays an important role in normal B cell development and survival. Diffuse large B cell lymphoma (DLBCL) is the most commonly observed type of non-Hodgkin's lymphoma. Gene expression analysis has identified an activated B cell-like subtype of DLBCL (ABC-DLBCL) which expresses known NF-kappa-B target genes. […] However, targets upstream of IKK have been largely unexplored and so nodes upstream of IKK in the NF-kappa-B pathway remain untested due to the lack of chemical probes.
# A cell-sensor assay for I-kappa-B-alpha stabilization was developed with NIH investigator Dr. R. Eric Davis in Dr. Louis M. Staudt's laboratory. The assay uses green (CBG68) and red (CBR) emitting beetle luciferases [Chroma-Glo(TM) developed by Promega Corp.] where the green luciferase is fused to I-kappa-B-alpha and the red luciferase is present in its native state. Both luciferase genes are stably present in the OCI-Ly3 human ABC DLBCL cell line, but their expression is under the control of tetracycline-inducible promoters. Following the addition of doxycycline to induce expression of the luciferases, the green luminescence in control cultures rises only slowly because the CBG fusion partner I-kappa-B-alpha is targeted by IKK activity for rapid degradation. In contrast, green luminescence rises rapidly in the presence of proteasome inhibitors or IKK inhibitors. The rise in red luminescence of CBR is not affected by proteasome or IKK inhibitors, and serves as normalization for cell number and nonspecific effects. Compounds were screened as a concentration-titration series that ranged from 57 uM to 0.7 nM.
# NCGC Assay Protocol Summary:
# Cells were seeded in 1536-well plates at 5000 cells/3ul in IMDM medium containing 0.5% FBS, w/o phenol red, L-glutamine, 25 mM HEPES, 3 mg/ml sodium bicarbonate. After centrifugation for 1 min. at 1000 rpm, 23 nl of compounds or DMSO were delivered to each well using a pin tool. Then 1ul 80ng/ml doxycycline was dispensed into white solid 1536-well plates and the plates were incubated at 37C/5% C02 in a cell incubator for 4 hrs. Then 4 ul Chroma-Glo luminescent substrate mix (Promega) was added to each well. The plate was incubated at R.T. for 10-15 min. The plates were measured on a ViewLux plate reader for green luminescence (540/20 nm filter) and red luminescence (618/8 nm filter). The green and red luminescent signals were corrected for red and green luminescence filter overlap using previously determined filter calibration constants (determined using the procedure outlined in the Promega Technical Manual). The %Activity was determined from the ratio of corrected green/red luminescent values. Green luminescent and ratio %Activity was determined by normalizing to the difference in signal between basal cells (0% Activity) and cells incubated with 10 uM of the proteasome inhibitor MG-132 (100% Activity). Red luminescent %Activity was normalized to the difference between red luminesence in basal cells (0%Activity) and zero luminescence (-100% Activity).
# Concentration-response curves were fitted to the signals arising from the green luminescence (I-kappa-B-alpha-luciferase fusion; IkB-luc) and the red luminescence (unfused luciferase; luc) as well as the calculated ratio. The concentration-effect curves were then classified based on curve quality (r2), response magnitude and degree of measured activity. Compounds were then categorized based on their concentration-response curves for all three datasets (Ikb-luc, luc and ratio).
# Keywords: IKK, I-kappa-B, IkB, IkBa, cytotoxicity, luminescence, MLSMR, MLSCN, NIH Roadmap, qHTS, NCGC
# Potency is read from the fitted curve at half-maximal effect.
Compound,IkBa stabilization activation,Potency
CSc1ccc(C2c3c(oc4ccccc4c3=O)C(=O)N2CCCN2CCOCC2)cc1 (centres undefined),-1.64%,–
CCOC(=O)c1c(NC(=O)/C=C/c2ccc(OC)cc2)sc2c1CCC(C)C2 (centres undefined),1.01%,–
CCCCNC(=O)c1ccc2c(c1)NC(=O)C(C(C)C)N2 (centres undefined),-0.449%,–
COc1ccc(-n2c(C)nc3c(cnn3-c3ccc(F)cc3)c2=O)cc1,-2.95%,–
COc1cccc(CNC(=O)CCC(=O)N2CC3CCCN3c3ccccc32)c1 (centres undefined),1.48%,–
COc1ccc(C2c3c(oc4ccccc4c3=O)C(=O)N2Cc2ccc3c(c2)OCO3)cc1 (centres undefined),3.44%,–
COc1cccc(NC(=O)CN2C(=O)c3ccccc3Sc3ncccc32)c1,4.99%,–
Cc1ccc(S(=O)(=O)N2CCc3cc(C(=O)Nc4ccc(Cl)cc4C)ccc32)cc1,-1.18%,–
COc1ccc(C2NC(=O)N(C)C3=C2C(=O)N(c2ccc(C(=O)O)cc2)C3)cc1 (centres undefined),-0.8%,–
Cc1cc2oc(C(=O)N(Cc3ccc(Cl)cc3)Cc3ccco3)c(C)c2cc1Cl,-1.24%,–
CCOC(=O)c1c(C)[nH]c(C)c1S(=O)(=O)N(C)CC(=O)N1CCN(c2ccccc2)CC1,0.594%,–
O=C1C(c2[nH]c3ccccc3c2O)=Nc2ccccc21,–,2510 nM (active)
CC(=O)Nc1ccc2nc(SCCOc3cc(C)cc(C)c3)sc2c1,-0.0445%,–
Cc1ccccc1CNC(=O)CCCn1nc(C)c2sc3ccccc3c2c1=O,-0.00104%,–
COc1ccc(CCNC(=O)Cn2c(=O)cc(C(F)(F)F)c3c(C)nn(C)c32)c(OC)c1,0.371%,–
CCc1ccccc1OCCSc1nc(-c2cccs2)nc2cc(=O)[nH]n12,0.201%,–
CC(C)(C)OC(=O)N1CCC(c2c(C(=O)NCc3ccccn3)cnn2-c2ccc(F)cc2)CC1,0.0918%,–
O=C(NCCc1ccccc1)c1ccc2c(c1)N(Cc1ccccc1)C(=O)c1ccccc1S2(=O)=O,-2.13%,–
CCN1CCN(CCCNC(=O)c2cnn(-c3ccc(C)cc3C)c2C2CCN(C(=O)OC(C)(C)C)CC2)CC1,1.54%,–
CCC1CN(S(=O)(=O)c2cc(-c3cc(C)no3)ccc2C)c2cc(C)ccc2O1 (centres undefined),0.0798%,–
CCN(CCCNC(=O)c1c(C)oc2ncn(CC(C)C)c(=O)c12)Cc1ccccc1,1.93%,–
COc1ccc(S(=O)(=O)N2CCCCC2)cc1C(=O)NC1CCS(=O)(=O)C1 (centres undefined),1.49%,–
CCOc1ccc(NC(=O)Cn2c(C)ccc(C#N)c2=O)cc1,-1.37%,–
Cc1cccc(Cn2c(=O)n(CCC(=O)NCCc3ccc(Cl)cc3)c(=O)c3sccc32)c1,0.608%,–
CCOc1ccccc1C(=O)NC1(C(F)(F)F)C(=O)Nc2c1c(=O)[nH]c(=O)n2-c1ccc(F)cc1 (centres undefined),-1.66%,–

Compound,IkBa stabilization activation,Potency
Cc1ccc(-c2nn(CCC(=O)Nc3ccc(OC(F)(F)F)cc3)c(=O)c3ccccc23)cc1,-1.64%,–
COc1ccc(Cl)cc1NC(=O)CSc1nc2ccccc2c2nc(-c3ccccc3)nn12,0.00394%,–
CCc1cc2c(cc3c(=O)n(CC(=O)N4CCN(c5cc(Cl)ccc5C)CC4)ncn32)s1,-1.17%,–
O=C(CCc1nc(CN2CCN(S(=O)(=O)c3ccc(Cl)cc3)CC2)no1)N1CCCCC1,1.11%,–
Cc1cc(C)cc(NS(=O)(=O)c2ccc3[nH]cc(C(=O)N4CCCCC4)c(=O)c3c2)c1,2.33%,–
CC(C)(C)OC(=O)N1CCC(c2c(C(=O)N3CCc4ccccc4C3)cnn2-c2ccc(F)cc2)CC1,0.532%,–
COc1ccc(-c2nn3c(-c4ccc(OC)cc4)nnc3c3ccccc23)cc1,-0.528%,–
COc1ccc(CNC(=O)C(C)n2nc(C)c3c(C)n(-c4ccccc4)nc3c2=O)c(OC)c1 (centres undefined),2.88%,–
O=C(COc1ccccc1F)OCc1cc(=O)n2nc(C3CCCCC3)sc2n1,2.16%,–
Cc1ccccc1-c1nc(CS(=O)(=O)CC(=O)NC(C)c2ccccc2)c(C)o1 (centres undefined),-1.28%,–
Cc1ccccc1CN1CCC(CNC(=O)c2c(C)oc3ncnc(N4CCCCC4)c23)CC1,0.0466%,–
CCc1nc2onc(C)c2c(=O)n1CC(=O)O,2.07%,–
CCc1ccccc1NC(=O)c1ccc2nc(CCc3ccccc3)oc2c1,3.24%,–
CCc1ccc(NC(=O)CN2C(=O)CCSc3ccc(S(=O)(=O)N4CCCC4)cc32)cc1,1.01%,–
CCC(=O)N1CCc2cc(S(=O)(=O)NC(Cc3ccccc3)C(=O)NCc3ccccc3)ccc21 (centres undefined),0.67%,–
CCOc1ccc(NC(=O)CCC(=O)N2CC(C)Oc3ccc(C)cc32)cc1 (centres undefined),0.778%,–
COC(=O)c1ccccc1NC(=O)c1ccc(COc2ccccc2Cl)o1,-2.65%,–
CCOc1ccc(N2CC(C)Cn3c2nc2c3c(=O)n(Cc3c(F)cccc3Cl)c(=O)n2C)cc1 (centres undefined),-0.396%,–
COc1ccc(-c2nc3sc(CCNC(=O)C(C)(C)C)c(C)n3n2)cc1,-2.83%,–
CCS(=O)(=O)N1CCC(n2c(C)nc3cccnc32)CC1,0.706%,–
COc1ccc(CNS(=O)(=O)c2ccc(-c3cnc(C4CC4)o3)cc2)cc1,-0.844%,–
CCOC(=O)c1ccc(NC(=O)c2c(NCc3cccc(OC)c3)sc3c2CCC3)cc1,-1.01%,–
CC(=O)N1CCCc2cc(S(=O)(=O)Nc3ccc(Cl)cc3F)ccc21,0.612%,–
CCN(CC)C(=O)CSc1nc2cc3c(cc2c(=O)n1CCCC(=O)NCc1ccc2c(c1)OCO2)OCO3,-2.8%,–
